# Laboratory results taken from PubChem BioAssay (NCATS).
# Where “and” joins values, the source holds several entries; their conditions need not be identical. Identical values can stand only once. Results filed as inconclusive are left out. A call without a number means that no potency is given here. Calls of active or inactive are those of the source. Unless noted, calls come from the whole dose curve.
# Experiments:
# [1] = target: Bile acid receptor (Homo sapiens) (UniProt Q96RI1); experiment: qHTS assay for small molecule agonists of farnesoid X receptor signaling (AID 588527); conditions: HEK293T FXR-UAS-bla, beta-lactamase ratio, 16 h; activation: stronger effect = higher value; note: series mostly up to about 77 µM
# Procedure, shortened: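 Agonist-mode beta-lactamase reporter in GeneBLAzer FXR-UAS-bla HEK293T cells, titration up to 92 uM, 16 h exposure at 37 C, CCF4 fluorescence. Response scaled to DMSO (0%) and 100 uM chenodeoxycholic acid (100%), then Hill-fitted for EC50 and efficacy.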
# [2] = qHTS assay for small molecule agonists of the antioxidant response element (ARE) signaling pathway (AID 651741; active = well fitted activation curve with a large enough effect in the signal ratio; the % refers to the signal ratio; note: potency is the fitted concentration of half-maximal effect)
# Procedure, shortened: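 Compounds in DMSO are pinned onto HepG2 ARE-bla cells (2,000/well) that were preincubated 5 h; plates stay 16 h at 37 C, then beta-lactamase activity is detected with LiveBLAzer B/G substrate by fluorescence.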
# [3] = qHTS assay for small molecule activators of the nuclear factor-kappa B (NF-kB) signaling pathway (AID 651749; active = well fitted activation curve with a large enough effect in the signal ratio; the % refers to the signal ratio; note: series mostly up to about 77 µM); conditions: NF-kB-bla ME-180 cells, beta-lactamase FRET ratio, 16 h; activation: stronger effect = higher value
# Procedure, shortened: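 Screening used 2,000 ME-180 reporter cells per well exposed to pinned compound (23 nL) or DMSO; after 16 hr at 37C, beta-lactamase expression under NF-kB control was assessed through FRET.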
# [4] = qHTS assay for small molecule activators of the human pregnane X receptor (PXR) signaling pathway (AID 720659; call rule not given here)
# [5] = target: Bile acid receptor (Homo sapiens) (UniProt Q96RI1); experiment: qHTS assay for small molecule antagonists of farnesoid X receptor signaling (AID 588526); note: potency is the fitted concentration of half-maximal effect
# Procedure, shortened: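 Concentration-response titrations were fitted to the Hill equation for half-maximal inhibition and maximal response, with data normalised to 50 uM chenodeoxycholic acid and DMSO control wells. Cells: FXR-UAS-bla HEK293T, dialyzed FBS.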
# [6] = qHTS assay for small molecule antagonists of peroxisome proliferator-activated receptor delta signaling (AID 588535; active = well fitted inhibition curve with a large enough effect in the signal ratio, with a control signal flat, not every such curve was filed as active; the % refers to the signal ratio;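 for max response: cells co-treated with a PPAR-delta agonist as stimulator during compound exposure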); conditions: HEK293T PPARd-UAS-bla, beta-lactamase FRET ratio, 18 h; 460 nm channel
# Procedure, shortened: (§1)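 Reporter: UAS-bla under PPAR-delta response element, HEK293T host. Medium: 2% charcoal/dextran FBS. Dosing: titration, 18 hrs, 37 C. Detection: CCF4, 2 hrs RT, 405 ex/460 and 530 em.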
# [7] = target: Peroxisome proliferator-activated receptor delta (Homo sapiens) (UniProt Q03181); experiment: as above
# Procedure, shortened: as §1
# [8] = target: Vitamin D3 receptor (Homo sapiens) (UniProt P11473); experiment: qHTS assay for small molecule antagonists of vitamin D receptor signaling (AID 588541);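 note: receptor activated by calcitriol during compound treatment; series mostly up to about 77 µM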
# Procedure, shortened: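 VDR-UAS-bla HEK293T cells (2000/well, 2% charcoal-stripped FBS) were treated with titrated compounds plus 1-alpha,25-dihydroxyvitamin D3 (50 nM or 3 nM final) for 16 h at 37 C. CCF4 beta-lactamase fluorescence was read; Hill fits gave IC50.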
# [9] = target: Peroxisome proliferator-activated receptor gamma (Homo sapiens) (UniProt P37231); experiment: qHTS assay for small molecule antagonists of peroxisome proliferator-activated receptor gamma signaling (AID 588537; active = well fitted inhibition curve with a large enough effect in the signal ratio, with a control signal flat, not every such curve was filed as active; the % refers to the signal ratio;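 note: reporter cells co-stimulated with 50 nM rosiglitazone agonist during compound treatment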)
# Procedure, shortened: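 We seeded GeneBLAzer HEK293 reporter cells at 3000 per well, allowed 6-6.5 h attachment at 37 C, then co-treated with test compound titrations and 50 nM rosiglitazone overnight (16 h). Inhibition was quantified from 460/530 nm emission ratios.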
# [10] = target: Cytochrome P450 3A4 (Homo sapiens) (UniProt P08684); experiment: qHTS Assay for Inhibitors and Substrates of Cytochrome P450 3A4 (AID 884; active = well fitted curve in the direction sought with a large enough effect; an effect the other way counts as inactive or inconclusive; note: potency is the fitted concentration of half-maximal effect; nearly all actives have a fitted effect of over 50% in size)
# Procedure, shortened: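 20 nM human CYP3A4 with 25 uM Luciferin-PPXE (at KM) in 200 mM KPO4, preincubated 10 min with compound; NADPH regeneration started a 60 min RT reaction. Luciferin detected by luminescence, normalized to 57 uM ketoconazole as full inhibition.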
# [11] = target: Cytochrome P450 3A4 (Homo sapiens) (UniProt P08684); experiment: qHTS Assay for Activators of Cytochrome P450 3A4 (AID 885; active = well fitted curve in the direction sought with a large enough effect; an effect the other way counts as inactive or inconclusive; note: nearly all actives have a fitted effect of over 65% in size)
# Procedure, shortened: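 Signal was normalized against complete inhibition by 57 uM ketoconazole. The reaction used 20nM CYP3A4 with 25uM Luciferin-PPXE, 10-min compound preincubation and a 60-min NADPH-supported step at RT.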
# [12] = Confirmation and Secondary Assay for Modulators of Hemoglobin Beta Chain Splicing at IVS2 654 locus (AID 910; active = well fitted curve in the direction sought with a large enough effect; an effect the other way counts as inactive or inconclusive;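 note: per-well total GFP intensity by laser scanning cytometry after 2-day treatment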)
# Procedure, shortened: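 HeLa cells stably carrying EGFP interrupted by mutant beta-globin IVS2-654 intron (CMV-driven) were treated with compound for 2 days at 37C; corrected splicing was scored as total peak GFP intensity per well (488 nm excitation, 500-520 nm emission).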
# [13] = Confirmation and Secondary Assay for Modulators of Hemoglobin Beta Chain Splicing at IVS2 705 locus (AID 930; active = well fitted curve in the direction sought with a large enough effect; an effect the other way counts as inactive or inconclusive;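 note: HeLa cells stably expressing the EGFP-705 splicing reporter; series mostly up to about 46 µM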)
# Procedure, shortened: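 HeLa cells stably carrying EGFP interrupted by mutant beta-globin IVS2-705 intron (CMV-driven) were seeded at 500 cells/well, treated next day with compound for 2 days at 37C; corrected splicing restores EGFP, read as total peak GFP intensity per well.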
# Vitamin D3 receptor (Homo sapiens), sequence (P11473 whole entry, looked up): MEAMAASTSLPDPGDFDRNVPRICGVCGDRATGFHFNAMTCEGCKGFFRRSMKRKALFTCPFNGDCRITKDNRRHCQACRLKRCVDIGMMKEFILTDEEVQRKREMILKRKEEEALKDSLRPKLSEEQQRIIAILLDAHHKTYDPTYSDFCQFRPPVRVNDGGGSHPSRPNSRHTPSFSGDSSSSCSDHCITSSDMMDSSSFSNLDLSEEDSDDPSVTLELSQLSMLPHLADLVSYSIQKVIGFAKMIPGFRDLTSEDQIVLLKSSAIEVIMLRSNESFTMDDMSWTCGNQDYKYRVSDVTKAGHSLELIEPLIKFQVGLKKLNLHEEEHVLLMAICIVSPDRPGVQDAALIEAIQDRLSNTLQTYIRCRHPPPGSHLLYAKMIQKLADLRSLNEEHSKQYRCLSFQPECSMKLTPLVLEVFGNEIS
# Bile acid receptor (Homo sapiens), sequence (Q96RI1 whole entry, looked up): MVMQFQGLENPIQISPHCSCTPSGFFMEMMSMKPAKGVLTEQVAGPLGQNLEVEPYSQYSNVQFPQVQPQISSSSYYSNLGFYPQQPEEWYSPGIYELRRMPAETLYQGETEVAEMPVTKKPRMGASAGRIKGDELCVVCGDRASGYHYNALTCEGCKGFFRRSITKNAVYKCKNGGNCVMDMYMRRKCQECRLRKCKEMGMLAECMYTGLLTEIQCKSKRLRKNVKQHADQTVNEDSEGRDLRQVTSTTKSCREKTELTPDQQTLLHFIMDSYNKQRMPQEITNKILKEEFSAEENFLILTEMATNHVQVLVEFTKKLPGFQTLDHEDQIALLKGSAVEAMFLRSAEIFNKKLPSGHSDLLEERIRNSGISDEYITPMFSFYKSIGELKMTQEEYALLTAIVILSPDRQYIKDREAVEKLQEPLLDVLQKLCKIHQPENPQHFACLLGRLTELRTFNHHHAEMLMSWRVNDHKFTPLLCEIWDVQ
# Peroxisome proliferator-activated receptor gamma (Homo sapiens), sequence (P37231 whole entry, looked up): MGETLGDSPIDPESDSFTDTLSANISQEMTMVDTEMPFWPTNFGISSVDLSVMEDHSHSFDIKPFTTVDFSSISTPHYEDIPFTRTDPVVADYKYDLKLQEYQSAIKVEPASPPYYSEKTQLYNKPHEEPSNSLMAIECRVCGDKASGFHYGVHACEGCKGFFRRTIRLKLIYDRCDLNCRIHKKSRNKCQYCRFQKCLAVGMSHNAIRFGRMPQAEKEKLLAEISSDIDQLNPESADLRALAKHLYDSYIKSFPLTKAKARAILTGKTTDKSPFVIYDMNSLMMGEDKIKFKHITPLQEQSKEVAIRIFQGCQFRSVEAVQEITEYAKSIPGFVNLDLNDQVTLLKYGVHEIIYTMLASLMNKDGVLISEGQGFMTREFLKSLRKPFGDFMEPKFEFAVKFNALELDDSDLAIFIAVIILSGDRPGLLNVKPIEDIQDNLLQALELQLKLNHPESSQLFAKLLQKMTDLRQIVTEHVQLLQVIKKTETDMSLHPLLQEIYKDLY
# Peroxisome proliferator-activated receptor delta (Homo sapiens), sequence (Q03181 whole entry, looked up): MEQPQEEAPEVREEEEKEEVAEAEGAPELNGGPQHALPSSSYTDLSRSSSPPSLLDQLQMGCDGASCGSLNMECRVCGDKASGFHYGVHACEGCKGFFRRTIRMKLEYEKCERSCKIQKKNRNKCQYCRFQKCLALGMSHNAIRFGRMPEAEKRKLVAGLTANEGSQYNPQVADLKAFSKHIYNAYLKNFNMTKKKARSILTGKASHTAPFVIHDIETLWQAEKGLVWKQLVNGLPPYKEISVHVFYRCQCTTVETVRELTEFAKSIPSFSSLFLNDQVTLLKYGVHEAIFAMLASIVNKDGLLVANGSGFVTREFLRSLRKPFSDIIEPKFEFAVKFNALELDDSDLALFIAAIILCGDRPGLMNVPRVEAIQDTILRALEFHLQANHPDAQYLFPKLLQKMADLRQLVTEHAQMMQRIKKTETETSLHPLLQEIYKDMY
# Cytochrome P450 3A4 (Homo sapiens), sequence (P08684 whole entry, looked up): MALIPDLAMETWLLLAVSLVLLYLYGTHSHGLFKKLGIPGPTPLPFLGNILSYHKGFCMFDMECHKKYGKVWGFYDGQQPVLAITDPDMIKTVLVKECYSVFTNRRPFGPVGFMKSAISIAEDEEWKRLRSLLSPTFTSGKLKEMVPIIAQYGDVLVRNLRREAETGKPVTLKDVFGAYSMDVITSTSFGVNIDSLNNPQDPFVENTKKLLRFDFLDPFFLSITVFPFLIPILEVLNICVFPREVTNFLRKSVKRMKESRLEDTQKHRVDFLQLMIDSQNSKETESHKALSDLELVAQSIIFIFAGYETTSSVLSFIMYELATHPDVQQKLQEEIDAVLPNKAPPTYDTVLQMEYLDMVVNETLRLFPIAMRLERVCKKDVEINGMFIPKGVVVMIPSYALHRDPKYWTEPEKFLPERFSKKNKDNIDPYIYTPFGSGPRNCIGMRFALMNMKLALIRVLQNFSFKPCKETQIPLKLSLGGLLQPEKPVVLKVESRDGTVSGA
smiles,measurement,setting,value
CO/N=C(/C(=O)OC)c1ccccc1COc1ccccc1C,activation,[1],-0.265% (inactive)
same,Potency,[2],12.2 µM (active)
same,activation,[3],-0.43% (inactive)
same,outcome,[4],inactive
Cc1cccc2sc3nncn3c12,Potency,[5],inactive
same,activation,[1],-0.105% (inactive)
same,max response,[6],26.1%
same,Potency,[7],inactive
same,Potency,[2],2.73 µM (active)
CCSC(=O)N(CC)C1CCCCC1,activation,[1],-3.64% (inactive)
same,Potency,[8],inactive
same,activation,[3],1.91% (inactive)
same,outcome,[4],inactive
CC1(C)CCC(Cc2ccc(Cl)cc2)C1(O)Cn1cncn1 (stereo not given),activation,[1],4.35% (inactive)
same,Potency,[9],inactive
same,Potency,[8],inactive
same,activation,[3],-0.913% (inactive)
Nc1nc(N)nc(Cl)n1,Potency,[9],inactive
same,Potency,[2],inactive
same,outcome,[4],inactive
CC(C)(C)C(=O)[C@H](Oc1ccc(Cl)cc1)n1cncn1,Potency,[8],inactive
same,activation,[3],-5.68% (inactive)
COC(=O)/C=C(\C)OP(=O)(OC)OC,activation,[1],7.79% (inactive)
same,max response,[6],-21.6%
same,Potency,[7],inactive
same,Potency,[8],inactive
CSC(=O)c1c(C(F)F)nc(C(F)(F)F)c(C(=O)SC)c1CC(C)C,max response,[6],97.5%
same,Potency,[7],inactive
same,Potency,[9],inactive
same,Potency,[8],inactive
CCC[CH2][Sn]([Cl])([CH2]CCC)[CH2]CCC,Potency,[5],35.5 µM (active)
same,activation,[1],7.19% (inactive)
same,Potency,[2],24.3 µM (active)
C=C(C)C(=O)OCC(CC)CCCC (stereo not given),Potency,[8],inactive
same,Potency,[2],inactive
same,activation,[3],-0.248% (inactive)
same,outcome,[4],inactive
CCc1ccc(C(=O)NN(C(=O)c2cc(C)cc(C)c2)C(C)(C)C)cc1,Potency,[10],3.98 µM (active)
same,Potency,[11],inactive
same,activation,[3],-3.3% (inactive)
O=C(Nc1ccccc1)Nc1cnns1,Potency,[5],inactive
same,activation,[1],-0.107% (inactive)
same,max response,[6],-10.7%
same,Potency,[7],inactive
same,Potency,[8],inactive
same,activation,[3],0.693% (inactive)
CC(C)(C)C(O)/C(=C\c1ccc(Cl)cc1Cl)n1cncn1 (stereo not given),activation,[1],1.69% (inactive)
same,Potency,[8],inactive
CCCCOC(=O)[C@@H](C)Oc1ccc(Oc2ccc(C#N)cc2F)cc1,outcome,[4],inactive
Clc1ccc(C2(Cn3cncn3)CC(Br)CO2)c(Cl)c1 (stereo not given),Potency,[5],inactive
same,max response,[6],30.9%
same,Potency,[7],inactive
same,activation,[3],-2.79% (inactive)
N#CC(CCc1ccc(Cl)cc1)(Cn1cncn1)c1ccccc1 (stereo not given),Potency,[2],68.6 µM (active)
same,activation,[3],2.24% (inactive)
CN(C)c1nc(=O)n(C2CCCCC2)c(=O)n1C,activation,[1],-1.35% (inactive)
same,max response,[6],12.4%
same,Potency,[7],inactive
same,Potency,[9],inactive
same,Potency,[8],inactive
same,outcome,[4],inactive
CCc1cc(C)cc(CC)c1-c1c(OC(=O)C(C)(C)C)n2n(c1=O)CCOCC2,activation,[1],2.69% (inactive)
same,max response,[6],34.5%
same,Potency,[7],inactive
same,Potency,[9],inactive
same,Potency,[8],inactive
same,Potency,[2],inactive
same,activation,[3],-1.54% (inactive)
C=CCOC(=O)C(C)(C)OC(=O)c1cc(-n2c(=O)cc(C(F)(F)F)n(C)c2=O)ccc1Cl,max response,[6],15.1%
same,Potency,[7],inactive
same,Potency,[9],inactive
CN(C)P(=O)(N(C)C)N(C)C,activation,[1],3.22% (inactive)
same,max response,[6],-0.709%
same,Potency,[7],inactive
same,Potency,[9],inactive
same,Potency,[8],inactive
same,Potency,[2],inactive
same,outcome,[4],inactive
CNP(=O)(OC)Oc1ccc(C(C)(C)C)cc1Cl (stereo not given),max response,[6],45%
same,Potency,[7],inactive
same,Potency,[8],inactive
same,Potency,[2],61.1 µM (active)
same,activation,[3],1.2% (inactive)
CCOP(OCC)OCC,Potency,[5],inactive
same,activation,[1],-1.35% (inactive)
same,Potency,[9],inactive
same,activation,[3],-0.0576% (inactive)
same,outcome,[4],inactive
CC1(C)[C@H](C=C(Cl)Cl)[C@H]1C(=O)O[C@H](C#N)c1ccc(F)c(Oc2ccccc2)c1,max response,[6],27%
same,Potency,[7],inactive
same,Potency,[9],inactive
same,Potency,[8],inactive
same,activation,[3],4.2% (inactive)
CCCCNC(=O)OCC#CI,activation,[1],1.93% (inactive)
same,outcome,[4],inactive
CCC(C)(C)c1ccc(O)c(C(C)(C)CC)c1,Potency,[5],inactive
same,max response,[6],-2.29%
same,Potency,[7],inactive
same,Potency,[2],61.1 µM (active)
CC(C)(C)C(=O)[C@@H](Oc1ccc(Cl)cc1)n1cncn1,max response,[6],38.3%
same,Potency,[7],inactive
same,Potency,[9],inactive
same,activation,[3],-1.55% (inactive)
CCCCCCCCCCCCCCC(Br)C(=O)O (stereo not given),activation,[1],4.69% (inactive)
same,Potency,[9],inactive
same,Potency,[8],inactive
same,Potency,[2],21.7 µM (active)
same,outcome,[4],inactive
CCOC(=O)Nc1cccc(OC(=O)Nc2ccccc2)c1,max response,[6],9.77%
same,Potency,[7],inactive
same,Potency,[9],inactive
same,Potency,[8],inactive
same,Potency,[2],24.3 µM (active)
same,activation,[3],0.127% (inactive)
N#CN=C1SCCN1Cc1ccc(Cl)nc1,max response,[6],8.04%
same,Potency,[7],inactive
same,Potency,[2],inactive
same,activation,[3],-0.492% (inactive)
CON(C)C(=O)Nc1ccc(Cl)c(Cl)c1,Potency,[8],inactive
same,activation,[3],-2.01% (inactive)
CC(C)N(C(=O)COc1nnc(C(F)(F)F)s1)c1ccc(F)cc1,max response,[6],-37.1%
same,Potency,[7],inactive
same,Potency,[2],48.6 µM (active)
O=C(O)C(F)(F)C(F)(F)C(F)(F)C(F)(F)C(F)(F)C(F)(F)C(F)(F)C(F)(F)C(F)(F)F,max response,[6],7.25% and 27.2%
same,Potency,[7],inactive
same,Potency,[9],inactive
same,activation,[3],1.39% (inactive) and -1.65% (inactive)
same,outcome,[4],inactive
CCC(C)Nc1c([N+](=O)[O-])cc(C(C)(C)C)cc1[N+](=O)[O-] (stereo not given),max response,[6],-21.7%
same,Potency,[7],inactive
same,Potency,[8],inactive
Cn1c(-c2ccccc2)cc(-c2ccccc2)[n+]1C,Potency,[9],inactive
same,Potency,[8],inactive
Brc1c(Br)c(Br)c(Br)c(Br)c1Br,max response,[6],-24.6%
same,Potency,[7],inactive
same,Potency,[9],inactive
same,activation,[3],-0.808% (inactive)
same,outcome,[4],inactive
Brc1ccc(Oc2ccccc2)cc1,max response,[6],2.82%
same,Potency,[7],inactive
same,Potency,[9],inactive
same,Potency,[8],inactive
same,outcome,[4],inactive
CCOP(=S)(OCC)SCn1c(=O)oc2cc(Cl)ccc21,Potency,[10],0.794 µM (active)
same,Potency,[11],inactive
same,Potency,[12],inactive
same,outcome,[13],inactive
same,activation,[1],-2.19% (inactive)
same,Potency,[8],inactive
CNC(=O)Oc1cccc(N=CN(C)C)c1,Potency,[5],inactive
same,max response,[6],16.5%
same,Potency,[7],inactive
same,Potency,[9],inactive
same,Potency,[8],inactive
same,outcome,[4],inactive
